These results are taken from PubChem BioAssay (Tox21).

The nature of assay [1]: Human pregnane X receptor (PXR) small molecule agonists, qHTS cell viability counter screen (AID 1346977). Further: nearly all actives have a fitted effect of over 50% in size. Further: potency means the concentration at half of the fitted maximal effect. A digest of the protocol: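 PXR-Luc HepG2 cells (2,000/well, 5% charcoal-stripped FBS) preincubated 5 hr, then exposed to compounds 24 hr at 37 C. Viability read in the same wells by CellTiter-Fluor fluorescence, reagent added at 23 hr, 1 hr incubation.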
Assay [2] in a line: Caspase-3/7 induction in HepG2 cells by small molecules, qHTS assay (AID 1346978). Further: nearly all actives have a fitted effect of over 15% in size. In a few lines:
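Wild-type HepG2 cells (2,000/well) were settled 5 h at 37 C, 5% CO2, then exposed to compounds in DMSO for 17 h. Caspase-3/7 activity was read by luminescence 30 min after adding Caspase-Glo 3/7 reagent at room temperature.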

The nature of assay [3]: Caspase-3/7 induction in CHO-K1 cells by small molecules, qHTS cell viability counter screen (AID 1346979). Further: nearly all actives have a fitted effect of over 35% in size. Further: potency means the concentration at half of the fitted maximal effect. In a few lines: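 Wild-type CHO-K1 cells (1,500/well) treated with compound after 5 h plating; after 16 h at 37C, viability read as CellTiter-Fluor fluorescence following 1 h reagent incubation, in the same wells as the caspase read.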
Assay [4] is described as follows: Caspase-3/7 induction in CHO-K1 cells by small molecules, qHTS assay (AID 1346980). Further: nearly all actives have a fitted effect of over 15% in size. In a few lines:
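Wild-type cells were seeded at 1,500 per well and settled 5 hr at 37 C, 5% CO2, then exposed to DMSO-dissolved compounds for 17 hr. Caspase-Glo 3/7 reagent was added, and luminescence was read after 30min at room temperature.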

Assay [5] can be described thus: Caspase-3/7 induction in HepG2 cells by small molecules, qHTS cell viability counter screen (AID 1346981). Further: nearly all actives have a fitted effect of over 30% in size. Further: potency means the concentration at half of the fitted maximal effect. On activity change, negative = cytotoxicity: series mostly up to about 92 µM. In a few lines: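 CellTiter-Fluor fluorescence measured viability in the same wells used for Caspase-Glo 3/7. HepG2 (wild type) at 2,000 cells/well were pre-incubated 5 hr, dosed, and given reagent at 16 hr, with 1 hr further at 37C.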
Assay [6] deals with Cytochrome P450 2D6 (Homo sapiens) (UniProt P10635). The experiment in a line: Cytochrome P450 Family 2 Subfamily D Member 6 (CYP2D6) small molecule antagonists: luciferase reporter qHTS assay (AID 1671196). Further: series mostly up to about 120 µM; nearly all actives have a fitted effect of over 50% in size. A digest of the protocol:
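CYP2D6 activity was followed as luminescence from its luciferin product after a 1 h NADPH-driven reaction at room temperature. Enzyme-substrate mix and compound were pre-incubated for 10 min, and the signal was read 20 min after adding detection reagent.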

Assay [7] has as its target Cytochrome P450 2C19 (Homo sapiens) (UniProt P33261). The experiment in a line: Cytochrome P450 Family 2 Subfamily C Member 19 (CYP2C19) small molecule antagonists: luciferase reporter qHTS assay (AID 1671197). Further: nearly all actives have a fitted effect of over 65% in size. Further: potency means the concentration at half of the fitted maximal effect. On activity change, negative = inhibition: series mostly up to about 120 µM. In a few lines: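 Quantitative high-throughput screen of the Tox21 library using CYP2C19 with proluciferin substrate. Reaction: NADPH regeneration, 37C, 1 h, after 10 min compound preincubation at room temperature. Readout: luminescence.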

Assay [8] has as its target Cytochrome P450 2C9 (Homo sapiens) (UniProt P11712). The experiment in a line: Cytochrome P450 Family 2 Subfamily C Member 9 (CYP2C9) small molecule antagonists: luciferase reporter qHTS assay (AID 1671198). Further: nearly all actives have a fitted effect of over 50% in size. Further: potency means the concentration at half of the fitted maximal effect. On activity change, negative = inhibition: series mostly up to about 120 µM. In a few lines: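 CYP2C9 activity was measured with a P450-Glo proluciferin substrate. Enzyme–substrate mix was held with compound for 10 min at room temperature, then NADPH regeneration solution was added for 1 h at 37C. Luciferin product was read as luminescence.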

Assay [9] deals with Cytochrome P450 1A2 (Homo sapiens) (UniProt P05177). The experiment in a line: Cytochrome P450 Family 1 Subfamily A Member 2 (CYP1A2) small molecule antagonists: luciferase reporter qHTS assay (AID 1671199). Further: nearly all actives have a fitted effect of over 50% in size. Further: potency means the concentration at half of the fitted maximal effect. On activity change, negative = inhibition: series mostly up to about 120 µM. In a few lines:
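Luminescence from luciferin formed by CYP1A2 from a proluciferin substrate, read 20 min after detection reagent. Compound was pre-incubated 10 min with enzyme-substrate, and reaction started with NADPH regeneration solution for 1 h at room temperature; furafylline control.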

The target of assay [10] is Voltage-gated inwardly rectifying potassium channel KCNH2 (Homo sapiens) (UniProt Q12809). The experiment in a line: Human Ether-a-go-go-Related Gene (hERG) channel small molecule antagonists: fluorescence cell-based qHTS assay (AID 1671200). A digest of the protocol: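 hERG-U2OS cells plated overnight at 37 C, loaded with FluxOR II dye 1 h at RT in dark; after 10 min, thallium stimulus added. Fluorescence (480/540 nm) read kinetically for 2 min at 1 s intervals.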

For assay [11], the target named is Cytochrome P450 3A4 (Homo sapiens) (UniProt P08684). The experiment in a line: Cytochrome P450 Family 3 Subfamily A Member 4 (CYP3A4) small molecule antagonists: luciferase reporter qHTS assay (AID 1671201). Further: nearly all actives have a fitted effect of over 50% in size. Further: potency means the concentration at half of the fitted maximal effect. On activity change, negative = inhibition: series mostly up to about 120 µM. In a few lines: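 P450-Glo CYP3A4 luminescent assay: compounds preincubated 10 min at room temperature with enzyme and proluciferin substrate, NADPH regeneration added, 1 h room-temperature reaction, stopped with luciferin detection reagent; luminescence read after 20 min. Ketoconazole positive control.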

Assay [12] addresses Nuclear receptor subfamily 1 group I member 2 (Homo sapiens) (UniProt O75469). The experiment in a line: Human pregnane X receptor (PXR) small molecule agonists, qHTS assay (AID 1346982). Further: nearly all actives have a fitted effect of over 35% in size. Further: potency means the concentration at half of the fitted maximal effect. In a few lines: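 Agonist mode: luminescence from ONE-Glo after 24 h compound exposure at 37C in HepG2 cells carrying hPXR-responsive CYP3A4 luciferase, plated in charcoal-stripped serum medium 5 h beforehand.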

Assay [13] deals with Nuclear receptor subfamily 1 group I member 2 (Rattus norvegicus) (UniProt Q9R1A7). In words: Rat pregnane X receptor (rPXR) activation by small molecules, qHTS assay (AID 1346983). Further: nearly all actives have a fitted effect of over 20% in size. Conditions: rPXR luciferase reporter cells, One-Glo luminescence, 24 h; max activation: stronger effect = higher value. In a few lines: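 Cell-based rPXR luciferase reporter assay, 2,000 cells per well, rested 5hr at 37 C before compound addition in DMSO, then 24 hr at 37 C. One-Glo reagent was added and luminescence read after 30 min at room temperature.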

Assay [14] addresses Nuclear receptor subfamily 1 group I member 2 (Homo sapiens) (UniProt O75469). In words: CYP3A4 induction through human pregnane X receptor (PXR) by small molecules, qHTS assay (AID 1346984). Further: nearly all actives have a fitted effect of over 40% in size. A digest of the protocol: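 Read-out is luminescence after One-Glo addition, following a 3 hr, 37C incubation with Luciferin-IPA CYP3A4 substrate (3uM final). Before that, compounds were on DPX-2 cells (HepG2 co-transfected with PXR element plus CYP3A4-promoter luciferase) for 24 hr at 37C.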

Assay [15] has the same target. In words: Human pregnane X receptor (PXR) activation by small molecules, qHTS assay (AID 1346985). Further: nearly all actives have a fitted effect of over 40% in size. In a few lines:
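DPX-2 cells (HepG2 co-transfected with a PXR response element and a CYP3A4-promoter luciferase construct) were seeded at 2,000 per well, rested 5 hr at 37C, then exposed to DMSO-dissolved compounds for 24 hr. Activation was read as luciferase luminescence.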

Unmarked numbers belong to inactive results. Results filed as inconclusive are left out. Activity calls are given as the source filed them. The call rests on the fitted dose curve; in most records, active means well fitted curve in the direction sought with a large enough effect in the repeat runs; inconclusive means weak or mixed curves; inactive means no such curve, though single readings can be large; an effect the other way counts as inactive or inconclusive.
On the % scale 0 is the no-effect control and ±100 the full control effect.

Cytochrome P450 2C19 (Homo sapiens), sequence (P33261 whole entry, looked up): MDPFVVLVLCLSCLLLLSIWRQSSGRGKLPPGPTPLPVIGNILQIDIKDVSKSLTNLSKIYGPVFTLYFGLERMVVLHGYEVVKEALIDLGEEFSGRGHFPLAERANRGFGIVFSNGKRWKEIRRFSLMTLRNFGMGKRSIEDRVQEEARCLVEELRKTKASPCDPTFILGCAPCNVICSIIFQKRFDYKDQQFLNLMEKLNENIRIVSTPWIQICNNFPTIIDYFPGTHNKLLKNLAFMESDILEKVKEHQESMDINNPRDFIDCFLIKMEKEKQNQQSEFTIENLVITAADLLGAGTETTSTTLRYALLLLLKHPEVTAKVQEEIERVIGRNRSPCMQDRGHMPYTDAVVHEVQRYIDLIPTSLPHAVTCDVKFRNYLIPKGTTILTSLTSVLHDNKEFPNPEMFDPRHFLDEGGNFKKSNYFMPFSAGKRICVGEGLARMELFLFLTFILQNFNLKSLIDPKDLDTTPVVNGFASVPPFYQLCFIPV
Cytochrome P450 2C9 (Homo sapiens), sequence (P11712 whole entry, looked up): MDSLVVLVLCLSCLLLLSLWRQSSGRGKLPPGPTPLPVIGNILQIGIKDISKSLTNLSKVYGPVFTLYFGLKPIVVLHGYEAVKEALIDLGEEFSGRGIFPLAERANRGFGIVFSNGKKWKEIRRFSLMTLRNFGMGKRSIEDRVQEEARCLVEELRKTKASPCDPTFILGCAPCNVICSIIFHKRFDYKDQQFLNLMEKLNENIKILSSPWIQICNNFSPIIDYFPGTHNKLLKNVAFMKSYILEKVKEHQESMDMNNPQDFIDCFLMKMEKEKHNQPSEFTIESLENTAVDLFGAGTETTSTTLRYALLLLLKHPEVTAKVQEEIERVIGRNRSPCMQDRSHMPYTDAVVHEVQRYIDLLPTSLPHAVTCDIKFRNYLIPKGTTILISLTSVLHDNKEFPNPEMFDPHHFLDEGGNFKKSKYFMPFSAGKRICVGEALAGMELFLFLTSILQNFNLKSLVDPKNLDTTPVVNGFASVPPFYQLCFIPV
Voltage-gated inwardly rectifying potassium channel KCNH2 (Homo sapiens), sequence (Q12809 whole entry, looked up): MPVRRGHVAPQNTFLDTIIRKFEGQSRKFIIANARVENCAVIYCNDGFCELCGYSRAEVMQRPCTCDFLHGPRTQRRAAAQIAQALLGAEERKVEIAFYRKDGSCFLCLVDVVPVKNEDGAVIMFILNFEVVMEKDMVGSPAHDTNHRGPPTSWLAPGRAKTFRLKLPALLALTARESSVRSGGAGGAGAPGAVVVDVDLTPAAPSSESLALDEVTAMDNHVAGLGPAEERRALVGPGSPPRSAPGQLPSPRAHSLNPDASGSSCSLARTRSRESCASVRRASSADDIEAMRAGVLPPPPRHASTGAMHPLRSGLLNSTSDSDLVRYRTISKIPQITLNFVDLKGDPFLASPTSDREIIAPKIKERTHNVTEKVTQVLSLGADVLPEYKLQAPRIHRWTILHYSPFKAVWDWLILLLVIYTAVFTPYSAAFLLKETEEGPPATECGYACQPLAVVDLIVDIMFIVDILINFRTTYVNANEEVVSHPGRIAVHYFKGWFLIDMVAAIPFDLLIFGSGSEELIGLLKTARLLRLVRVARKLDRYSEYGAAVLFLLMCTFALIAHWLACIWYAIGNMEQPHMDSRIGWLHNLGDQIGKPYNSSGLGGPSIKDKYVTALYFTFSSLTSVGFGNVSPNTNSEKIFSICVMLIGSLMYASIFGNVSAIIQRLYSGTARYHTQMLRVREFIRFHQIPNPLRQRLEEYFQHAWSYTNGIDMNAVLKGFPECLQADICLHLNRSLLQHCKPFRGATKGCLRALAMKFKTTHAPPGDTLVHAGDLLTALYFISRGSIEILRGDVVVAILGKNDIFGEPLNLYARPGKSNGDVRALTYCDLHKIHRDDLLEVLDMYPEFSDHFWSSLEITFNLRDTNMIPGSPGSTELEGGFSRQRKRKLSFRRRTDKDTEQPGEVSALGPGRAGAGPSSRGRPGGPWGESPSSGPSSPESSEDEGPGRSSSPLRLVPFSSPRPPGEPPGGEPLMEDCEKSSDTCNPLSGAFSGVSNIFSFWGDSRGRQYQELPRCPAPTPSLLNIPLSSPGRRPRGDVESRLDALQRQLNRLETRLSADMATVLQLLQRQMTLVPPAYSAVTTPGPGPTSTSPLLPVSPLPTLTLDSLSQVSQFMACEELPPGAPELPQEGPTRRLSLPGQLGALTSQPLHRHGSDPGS
Cytochrome P450 2D6 (Homo sapiens), sequence (P10635 whole entry, looked up): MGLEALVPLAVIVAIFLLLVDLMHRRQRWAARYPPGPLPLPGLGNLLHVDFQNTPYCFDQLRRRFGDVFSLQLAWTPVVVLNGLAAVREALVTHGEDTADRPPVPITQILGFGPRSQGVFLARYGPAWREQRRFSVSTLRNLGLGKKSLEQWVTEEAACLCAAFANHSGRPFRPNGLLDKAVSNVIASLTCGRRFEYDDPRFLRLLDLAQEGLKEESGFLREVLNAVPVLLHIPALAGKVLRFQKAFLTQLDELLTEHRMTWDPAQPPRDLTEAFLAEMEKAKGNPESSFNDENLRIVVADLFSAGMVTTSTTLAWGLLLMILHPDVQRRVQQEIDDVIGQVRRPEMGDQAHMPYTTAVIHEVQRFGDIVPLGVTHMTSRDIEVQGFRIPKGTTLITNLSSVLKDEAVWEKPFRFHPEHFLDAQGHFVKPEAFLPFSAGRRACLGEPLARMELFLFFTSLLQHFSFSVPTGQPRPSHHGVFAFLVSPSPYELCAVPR
Cytochrome P450 1A2 (Homo sapiens), sequence (P05177 whole entry, looked up): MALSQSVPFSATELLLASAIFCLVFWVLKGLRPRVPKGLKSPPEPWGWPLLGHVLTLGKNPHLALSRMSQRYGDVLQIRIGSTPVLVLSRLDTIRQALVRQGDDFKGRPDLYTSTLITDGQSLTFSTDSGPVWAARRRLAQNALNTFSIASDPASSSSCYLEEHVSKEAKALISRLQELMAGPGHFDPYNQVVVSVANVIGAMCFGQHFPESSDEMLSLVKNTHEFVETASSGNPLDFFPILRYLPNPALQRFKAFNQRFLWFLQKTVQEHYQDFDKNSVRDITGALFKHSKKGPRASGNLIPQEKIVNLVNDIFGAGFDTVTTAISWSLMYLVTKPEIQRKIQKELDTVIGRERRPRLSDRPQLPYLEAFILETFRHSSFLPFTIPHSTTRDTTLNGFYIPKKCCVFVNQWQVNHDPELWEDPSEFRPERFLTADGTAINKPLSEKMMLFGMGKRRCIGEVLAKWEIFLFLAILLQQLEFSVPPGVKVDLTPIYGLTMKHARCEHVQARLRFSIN
Cytochrome P450 3A4 (Homo sapiens), sequence (P08684 whole entry, looked up): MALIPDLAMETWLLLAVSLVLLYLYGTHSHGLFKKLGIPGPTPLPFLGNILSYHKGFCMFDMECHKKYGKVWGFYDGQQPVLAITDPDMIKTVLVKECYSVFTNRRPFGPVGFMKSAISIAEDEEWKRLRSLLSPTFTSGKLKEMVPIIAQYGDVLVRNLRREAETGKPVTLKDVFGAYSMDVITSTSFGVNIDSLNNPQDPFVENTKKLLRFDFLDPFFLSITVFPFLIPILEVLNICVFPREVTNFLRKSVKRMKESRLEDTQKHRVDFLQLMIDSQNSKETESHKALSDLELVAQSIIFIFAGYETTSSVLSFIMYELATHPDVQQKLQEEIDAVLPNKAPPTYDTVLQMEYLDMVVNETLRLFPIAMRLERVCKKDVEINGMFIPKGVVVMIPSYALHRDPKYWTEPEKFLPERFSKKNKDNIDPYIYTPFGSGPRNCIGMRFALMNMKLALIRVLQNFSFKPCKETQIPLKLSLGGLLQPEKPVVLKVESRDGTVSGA
Nuclear receptor subfamily 1 group I member 2 (Homo sapiens), sequence (O75469 whole entry, looked up): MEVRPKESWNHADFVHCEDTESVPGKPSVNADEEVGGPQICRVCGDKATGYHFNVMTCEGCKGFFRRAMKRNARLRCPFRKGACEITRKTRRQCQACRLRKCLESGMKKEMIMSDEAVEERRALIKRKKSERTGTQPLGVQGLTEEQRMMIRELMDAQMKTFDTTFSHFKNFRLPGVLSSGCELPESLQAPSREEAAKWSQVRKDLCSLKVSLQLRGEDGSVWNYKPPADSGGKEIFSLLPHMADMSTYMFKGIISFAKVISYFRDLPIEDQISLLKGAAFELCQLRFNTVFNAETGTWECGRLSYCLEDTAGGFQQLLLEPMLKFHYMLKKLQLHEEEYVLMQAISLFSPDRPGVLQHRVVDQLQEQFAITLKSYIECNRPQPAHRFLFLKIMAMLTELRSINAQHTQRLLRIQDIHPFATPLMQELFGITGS
Nuclear receptor subfamily 1 group I member 2 (Rattus norvegicus), sequence (Q9R1A7 whole entry, looked up): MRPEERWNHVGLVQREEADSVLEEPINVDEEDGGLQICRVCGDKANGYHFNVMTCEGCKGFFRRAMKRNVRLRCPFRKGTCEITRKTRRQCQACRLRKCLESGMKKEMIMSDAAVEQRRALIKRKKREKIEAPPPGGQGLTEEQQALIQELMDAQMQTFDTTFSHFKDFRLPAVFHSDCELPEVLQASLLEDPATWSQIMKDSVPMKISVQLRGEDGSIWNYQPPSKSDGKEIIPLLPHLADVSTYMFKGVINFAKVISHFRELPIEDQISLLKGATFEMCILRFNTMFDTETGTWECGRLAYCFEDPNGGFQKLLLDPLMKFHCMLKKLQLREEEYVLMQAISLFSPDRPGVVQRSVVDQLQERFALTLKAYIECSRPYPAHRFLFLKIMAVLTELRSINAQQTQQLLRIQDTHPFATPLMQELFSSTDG

With `NC(N)=NCCC[C@H](N)C(=O)O`, the activity change, negative = cytotoxicity is 6.78% [at 8.39 µM] in assay [1], -0.503% [at 8.39 µM] in [3] and -0.647% [at 8.39 µM] in assay [5]. For the same molecule, the caspase activation in [2] was 0.0391% [at 8.39 µM]. Besides, the caspase-3/7 activation in assay [4] was 0.0695% [at 8.39 µM]. Further, the activity change, negative = inhibition in [6] is -7.41% [at 10.5 µM]; in [7] it was 24.2% [at 10.5 µM]; in [8] it was 10.6% [at 10.5 µM]; in assay [9], 1.33% [at 10.5 µM]; in assay [10], 5.88% [at 6.97 µM]; in assay [11] it was 0.752% [at 10.5 µM].

As for `O=C1CCC(=O)O1`, the Potency entry in assay [1], in [2], in assay [3], in [4], in assay [5] and in assay [7] was “inactive” in each case. Besides, the Potency result in [8], in assay [9], in assay [10] and in [11] was “inactive” throughout.

`CNC(=O)CN(CCN(CCN(CC(=O)[O-])CC(=O)NC)CC(=O)[O-])CC(=O)[O-].O.[Gd+3]`: the Potency entry in assay [1], in assay [2], in assay [3], in [4], in assay [5] and in [7] was “inactive” each time. Besides, the Potency result in assay [8], in assay [9], in assay [10] and in assay [11] was “inactive” throughout.

For the molecule `CC(C)Nc1ccc(NC(C)C)c2c1C(=O)c1ccccc1C2=O`, the Potency in assay [1] is 14.2 µM (active); in assay [3], 25.3 µM (active); in assay [5], 16 µM (active); in assay [12], 1.27 µM (active); in [9] it was 2.34 µM (active); in [11], 3.3 µM (active). Also, the Potency result in [2] and in assay [4] was “inactive” each time.

For the molecule `CCCCc1ncc(/C=C(\Cc2cccs2)C(=O)O)n1Cc1ccc(C(=O)O)cc1`, the Potency result in [1], in assay [2], in assay [3], in assay [4], in assay [5] and in assay [6] was “inactive” throughout. Further, the Potency entry in assay [7] and in [10] was “inactive” in each case. Moreover, the max activation in assay [13] was -2.02%.

In the case of `CCC(C)c1cc(C(C)(C)C)c(O)c(C(C)(C)C)c1` (stereo not drawn), the Potency entry in assay [1], in assay [2], in assay [3], in assay [4] and in assay [5] was “inactive” in each case. The Potency is 62.1 µM (active) in assay [9] and 19.6 µM (active) in assay [11].

Regarding `CCN(CC)c1ccc2c(-c3ccccc3C(=O)O)c3ccc(=[N+](CC)CC)cc-3oc2c1`, the Potency in assay [1] is 4.86 µM (active); in assay [3], 2.17 µM (active); in assay [5], 5.45 µM (active); in [7], 71 µM (active); in [8], 28.3 µM (active); in assay [9] it was 35.6 µM (active). The Potency in [11] was 12.6 µM (active). Also, the Potency result in assay [2] and in assay [4] was “inactive” each time.

Turning to `ClCCOCCOCCCl`, the Potency entry in assay [1], in [2], in assay [3], in assay [4], in assay [5] and in assay [12] was “inactive” each time. Also, the Potency entry in assay [8], in [10] and in assay [11] was “inactive” throughout.

With `Nc1c(CC(=O)O)cccc1C(=O)c1ccc(Br)cc1`, the Potency entry in [1], in assay [2], in [3], in [4], in assay [5] and in assay [14] was “inactive” each time. Moreover, the Potency entry in assay [15], in [6], in assay [7], in [8], in [9] and in [10] was “inactive” each time. For the same molecule, the Potency entry in assay [11] is “inactive”. The max activation in assay [13] was -2.12%.

On to `CCCCC(CC)COC(=O)CCCCCCCCC(=O)OCC(CC)CCCC` (stereo not drawn), for which the Potency entry in assay [1], in assay [2], in assay [3], in assay [4], in assay [5] and in assay [6] was “inactive” each time. For the same molecule, the Potency result in assay [7], in assay [8], in assay [10] and in assay [11] was “inactive” in each case. Moreover, the Potency in assay [9] was 39.9 µM (active).
